These results are taken from PubChem BioAssay (NCI).

The structures appear in SMILES notation. The panel holds about 83,000 compounds, 20% with a hit somewhere; the sample as a whole holds those more often.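 Growth was measured after 48 h exposure to one concentration of compound in 96-well plates. Values under 10 count as active.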 Values without a mark were called inactive. The source made the active and inactive calls.

Some test systems named below: DU-145 prostate; K-562 leukemia; MALME-3M melanoma; MDA-MB-231 breast; RXF 393 renal; SF-268 CNS; SF-295 CNS; SF-539 CNS; UACC-257 melanoma; M14 melanoma; HCT-15 colon; HT29 colon; SNB-75 CNS; SNB-19 CNS; U251 CNS; PC-3 prostate; SK-MEL-5 melanoma; UACC-62 melanoma; LOX IMVI melanoma; SK-MEL-28 melanoma.
Holding throughout (test): NCI-60 one-dose screen, 48 h (100 = growth as untreated, 0 = no growth, -100 = all killed)
Holding throughout (settings): 10 µM unless noted

Turning to `C=CCn1c(=O)c2cnc(Nc3ccc(N4CCN(C)CC4)cc3)nc2n1-c1cccc(C(C)(C)O)n1`, the growth in the assay with DU-145 prostate was 17.2%; with K-562 leukemia it was 1.55% (active); in the assay with MALME-3M melanoma, 44.8%; in the assay on MDA-MB-231 breast, 9.62% (active); in the assay with RXF 393 renal it was -27.1% (active); in the assay on SF-268 CNS, 30.7%. The growth with SF-295 CNS is 34.8%; in the assay on SF-539 CNS, -26.3% (active); in the assay on UACC-257 melanoma, 46.1%; in the assay with M14 melanoma it was 9.79% (active); with HCT-15 colon, 4.74% (active); in the assay with HT29 colon, -12.4% (active). Further, the growth is 3.88% (active) in the assay on SNB-75 CNS; 26.9% with SNB-19 CNS; 16.7% in the assay on U251 CNS; 28.4% with PC-3 prostate; 18.2% with SK-MEL-5 melanoma; 42.6% with UACC-62 melanoma. In addition, the figures for the growth in the assay on LOX IMVI melanoma and in the assay with SK-MEL-28 melanoma were 5.87% (active) and 64.4%, respectively.
With `Cc1cc(-c2cc(O)ccc2Cl)cc2nnc(Nc3ccc(OCCN4CCCC4)cc3)nc12`, the growth in the assay on DU-145 prostate is -89.4% (active); in the assay with K-562 leukemia it was -63.9% (active); in the assay on MALME-3M melanoma it was -68.4% (active); in the assay with MDA-MB-231 breast it was -80.5% (active); in the assay with RXF 393 renal, -73.4% (active); in the assay on SF-268 CNS it was -69.8% (active). For the same compound, the growth in the assay on SF-295 CNS was -76.3% (active); with SF-539 CNS, -86.8% (active); in the assay on UACC-257 melanoma it was -75.9% (active); in the assay on M14 melanoma, -51.8% (active); in the assay with HCT-15 colon, -78.5% (active); in the assay with HT29 colon, -57.1% (active). Besides, the growth is -90.8% (active) in the assay with SNB-75 CNS; -64.4% (active) in the assay with SNB-19 CNS; -74.5% (active) in the assay on U251 CNS; -80.5% (active) in the assay with PC-3 prostate; -84.9% (active) with SK-MEL-5 melanoma; -77.7% (active) in the assay on UACC-62 melanoma. For the same compound, the growth in the assay with LOX IMVI melanoma was -63.9% (active); in the assay with SK-MEL-28 melanoma it was -72.3% (active).
For the compound `COc1cccc(Nc2ncnn3ccc(CN4CC[C@@H](N)[C@H](O)C4)c23)c1`, the growth in the assay with DU-145 prostate is 27.1%; in the assay with K-562 leukemia it was 2.52% (active); with MALME-3M melanoma, 86.4%; in the assay with MDA-MB-231 breast, 31.3%; in the assay with RXF 393 renal it was -41.4% (active); in the assay with SF-268 CNS, 45.1%. In addition, the growth with SF-295 CNS was 72.9%; with SF-539 CNS it was -2.77% (active); with UACC-257 melanoma, 76.1%; with M14 melanoma, 96%; in the assay with HCT-15 colon it was 28.7%; with HT29 colon it was 27.1%. Further, the growth is -44.6% (active) in the assay with SNB-75 CNS; 43.1% in the assay with SNB-19 CNS; 63.2% with U251 CNS; 56.3% in the assay on PC-3 prostate; 76.2% in the assay with SK-MEL-5 melanoma; 93.4% in the assay on UACC-62 melanoma. For the same compound, the growth is 35.3% in the assay on LOX IMVI melanoma and 89.7% with SK-MEL-28 melanoma.
For the compound `COc1cc(Nc2ncc3c(n2)-c2ccc(Cl)cc2C(c2c(F)cccc2OC)=NC3)ccc1C(=O)O`, the growth in the assay on DU-145 prostate is 78.4%; with K-562 leukemia, 44.9%; in the assay on MALME-3M melanoma, 72.4%; in the assay on MDA-MB-231 breast, 69.6%; in the assay with RXF 393 renal it was 95%; with SF-268 CNS, 73%. The growth in the assay with SF-295 CNS was 64.6%; in the assay on SF-539 CNS, 56.6%; in the assay on UACC-257 melanoma, 80.8%; in the assay with M14 melanoma it was 62.8%; with HCT-15 colon it was 37.2%; in the assay with HT29 colon it was 40.7%. In addition, the growth is 91.6% with SNB-75 CNS; 74.1% in the assay on SNB-19 CNS; 51.6% in the assay with U251 CNS; 60.7% with PC-3 prostate; 67.8% in the assay with SK-MEL-5 melanoma; 64.6% in the assay with UACC-62 melanoma. The growth in the assay with LOX IMVI melanoma is 35.9%; with SK-MEL-28 melanoma it was 84.7%.
Regarding `C=CC(=O)Nc1cc2c(Nc3ccc(F)c(Cl)c3)ncnc2cc1OCCCN1CCOCC1`, the growth is 14.9% in the assay on DU-145 prostate; 2.24% (active) with K-562 leukemia; 27.3% in the assay with MALME-3M melanoma; 0.732% (active) with MDA-MB-231 breast; -53.1% (active) in the assay with RXF 393 renal; -5.09% (active) with SF-268 CNS. Moreover, the growth is 53.4% in the assay on SF-295 CNS; -24.4% (active) in the assay with SF-539 CNS; 35.1% in the assay with UACC-257 melanoma; -62.3% (active) with M14 melanoma; -32% (active) in the assay on HCT-15 colon; -74.9% (active) with HT29 colon. In addition, the growth in the assay on SNB-75 CNS was -15.9% (active); with SNB-19 CNS it was 17.4%; in the assay on U251 CNS, 21.2%; in the assay on PC-3 prostate it was 17.5%; in the assay with SK-MEL-5 melanoma it was 48.7%; in the assay on UACC-62 melanoma, -49.7% (active). In addition, the growth was -87% (active) with LOX IMVI melanoma and -19% (active) in the assay with SK-MEL-28 melanoma.
Regarding `Cc1cc([C@@H](C)Nc2ccccc2C(=O)O)c2nc(N3CCOCC3)cc(=O)n2c1`, the growth with DU-145 prostate was 57.2%; with K-562 leukemia, 66.9%; in the assay with MALME-3M melanoma, 40.7%; in the assay with MDA-MB-231 breast, 60.3%; in the assay on RXF 393 renal, -21.1% (active); in the assay on SF-268 CNS it was 47.6%. Also, the growth was 9.97% (active) in the assay on SF-295 CNS; 19.7% in the assay with SF-539 CNS; 32.8% in the assay with UACC-257 melanoma; 45.9% with M14 melanoma; 44.5% with HCT-15 colon; 35.9% in the assay with HT29 colon. The growth in the assay on SNB-75 CNS is -19.5% (active); with SNB-19 CNS it was 52.8%; in the assay with U251 CNS, 55.4%; in the assay on PC-3 prostate, 30.5%; with SK-MEL-5 melanoma, 52.5%; in the assay on UACC-62 melanoma, 14%. In addition, the growth is 30.1% in the assay on LOX IMVI melanoma and 43.9% in the assay with SK-MEL-28 melanoma.
Regarding `CCOC(=O)c1sc(NC(=O)COc2ccc(/C=C3\Cc4ccc(Cl)cc4C3=O)cc2)nc1C`, the growth in the assay with DU-145 prostate was 117%; in the assay on K-562 leukemia it was 102%; in the assay with MALME-3M melanoma, 110%; in the assay on MDA-MB-231 breast, 90.6%; in the assay on RXF 393 renal it was 116%; in the assay on SF-268 CNS, 114%. Besides, the growth in the assay with SF-295 CNS was 127%; in the assay with SF-539 CNS it was 86.9%; with UACC-257 melanoma, 112%; in the assay on M14 melanoma it was 107%; with HCT-15 colon, 120%; in the assay on HT29 colon, 116%. Moreover, the growth was 95.8% with SNB-75 CNS; 102% with SNB-19 CNS; 99.2% with U251 CNS; 97% in the assay with PC-3 prostate; 106% in the assay on SK-MEL-5 melanoma; 93.4% in the assay on UACC-62 melanoma. Moreover, the growth with LOX IMVI melanoma is 97.9%; in the assay with SK-MEL-28 melanoma, 127%.
Regarding `CC(C)c1cc(CNc2nc(Nc3cc(C4CC4)[nH]n3)cc(N3CCN(C)CC3)n2)on1`, the growth in the assay on DU-145 prostate was -15.7% (active); with K-562 leukemia, 5.67% (active); with MALME-3M melanoma, -42.9% (active); in the assay on MDA-MB-231 breast it was 6.11% (active); in the assay with RXF 393 renal it was -54.1% (active); in the assay with SF-268 CNS it was -3.51% (active). In addition, the growth in the assay with SF-295 CNS was 6.84% (active); in the assay with SF-539 CNS it was -61.8% (active); with UACC-257 melanoma, -14.3% (active); with M14 melanoma, -37.5% (active); in the assay on HCT-15 colon it was 6.83% (active); in the assay with HT29 colon, 0.12% (active). Besides, the growth with SNB-75 CNS was -64.2% (active); in the assay with SNB-19 CNS, 13.4%; in the assay with U251 CNS it was 1.02% (active); in the assay on PC-3 prostate, 4.54% (active); with SK-MEL-5 melanoma, -24.2% (active); in the assay on UACC-62 melanoma, -63.5% (active). Also, the figures for the growth in the assay on LOX IMVI melanoma and in the assay on SK-MEL-28 melanoma were -58.4% (active) and -13.9% (active), respectively.
